Data as given in the supplement of paper PMC10849652.
Of roughly 7,900 targets only a part is listed; those with a hit were picked by preference. About 0.6% of all pairs of compound and target were hits.

compound: CS(=O)(=O)c1ccc(-c2cnc(N)c(C(=O)Nc3ccccc3)n2)cc1; experiment: log2 fold change, soluble protein after heating vs DMSO (PISA); higher = thermal stabilisation; K562 cells, 10 uM, 30 min; active = over 0.2 and 3.5 SD of the protein, either way, in both replicates (recomputed)
Outline: (§1)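 K562 cells at 2×10^6 cells/mL were treated for 30 min with 10 μM compound, and aliquots were heated for 3 min over 48°C-58°C before pooling. Extraction used PBS with 0.5% NP-40 at 4°C, and soluble protein was the supernatant after 21,000xg for 90 min, measured by TMTpro 16plex LC-MS/MS with channel sums equalised. Thermal stability values, relative to control samples and from duplicates, are log2 fold changes.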

UniProt Q9P2D3, sequence (Q9P2D3 whole entry, looked up): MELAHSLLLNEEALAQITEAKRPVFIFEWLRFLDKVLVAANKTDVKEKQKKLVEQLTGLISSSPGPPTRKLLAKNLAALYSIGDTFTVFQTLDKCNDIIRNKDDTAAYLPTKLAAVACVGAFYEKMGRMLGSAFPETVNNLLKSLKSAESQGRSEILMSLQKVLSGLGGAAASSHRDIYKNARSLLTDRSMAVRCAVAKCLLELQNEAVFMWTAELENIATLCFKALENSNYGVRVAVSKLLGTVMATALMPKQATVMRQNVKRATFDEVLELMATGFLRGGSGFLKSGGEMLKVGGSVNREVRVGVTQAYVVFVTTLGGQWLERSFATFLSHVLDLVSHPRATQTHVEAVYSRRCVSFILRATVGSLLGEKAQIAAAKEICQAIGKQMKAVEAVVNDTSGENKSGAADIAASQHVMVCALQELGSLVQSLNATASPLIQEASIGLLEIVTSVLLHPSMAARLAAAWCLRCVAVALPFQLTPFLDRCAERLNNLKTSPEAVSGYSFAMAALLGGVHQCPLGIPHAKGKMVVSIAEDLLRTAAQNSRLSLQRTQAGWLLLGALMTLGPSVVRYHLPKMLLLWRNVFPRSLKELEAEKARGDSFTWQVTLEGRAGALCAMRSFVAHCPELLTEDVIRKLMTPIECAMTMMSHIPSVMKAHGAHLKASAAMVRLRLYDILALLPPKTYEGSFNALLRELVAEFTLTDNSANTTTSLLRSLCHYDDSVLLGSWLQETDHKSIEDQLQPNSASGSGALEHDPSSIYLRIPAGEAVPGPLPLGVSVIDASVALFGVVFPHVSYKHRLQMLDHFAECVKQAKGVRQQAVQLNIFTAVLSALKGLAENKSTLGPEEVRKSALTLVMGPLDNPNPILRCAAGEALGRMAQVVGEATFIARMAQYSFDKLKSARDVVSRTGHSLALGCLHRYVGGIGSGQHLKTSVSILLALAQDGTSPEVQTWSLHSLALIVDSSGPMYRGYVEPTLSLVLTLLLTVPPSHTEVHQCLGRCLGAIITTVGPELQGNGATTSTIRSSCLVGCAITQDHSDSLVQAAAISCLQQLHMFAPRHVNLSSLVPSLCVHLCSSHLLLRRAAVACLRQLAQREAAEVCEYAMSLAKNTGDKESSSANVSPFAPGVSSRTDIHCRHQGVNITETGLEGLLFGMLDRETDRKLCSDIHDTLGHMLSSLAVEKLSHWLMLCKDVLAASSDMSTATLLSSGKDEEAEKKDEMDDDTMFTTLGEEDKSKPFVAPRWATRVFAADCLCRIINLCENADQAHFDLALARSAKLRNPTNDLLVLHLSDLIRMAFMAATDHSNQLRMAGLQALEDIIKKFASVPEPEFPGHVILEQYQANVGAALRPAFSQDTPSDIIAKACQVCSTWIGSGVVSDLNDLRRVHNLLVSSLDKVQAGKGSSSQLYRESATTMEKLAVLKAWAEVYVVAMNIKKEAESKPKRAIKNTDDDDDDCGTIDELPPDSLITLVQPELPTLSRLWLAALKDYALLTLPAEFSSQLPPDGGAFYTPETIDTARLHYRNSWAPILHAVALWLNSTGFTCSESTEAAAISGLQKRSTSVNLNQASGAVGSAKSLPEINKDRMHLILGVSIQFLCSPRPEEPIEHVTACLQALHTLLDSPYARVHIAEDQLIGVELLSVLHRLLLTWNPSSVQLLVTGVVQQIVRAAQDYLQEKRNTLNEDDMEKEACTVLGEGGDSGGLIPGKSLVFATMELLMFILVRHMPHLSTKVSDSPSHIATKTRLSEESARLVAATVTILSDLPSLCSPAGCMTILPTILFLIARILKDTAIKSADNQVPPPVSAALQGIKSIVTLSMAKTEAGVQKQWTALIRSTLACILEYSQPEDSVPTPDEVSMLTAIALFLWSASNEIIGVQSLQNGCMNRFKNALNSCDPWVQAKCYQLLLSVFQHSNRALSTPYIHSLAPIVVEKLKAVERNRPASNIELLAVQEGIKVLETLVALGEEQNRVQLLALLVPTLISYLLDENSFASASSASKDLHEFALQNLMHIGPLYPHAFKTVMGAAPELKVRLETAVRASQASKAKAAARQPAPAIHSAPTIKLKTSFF
UniProt Q8TEQ6, sequence (Q8TEQ6 whole entry, looked up): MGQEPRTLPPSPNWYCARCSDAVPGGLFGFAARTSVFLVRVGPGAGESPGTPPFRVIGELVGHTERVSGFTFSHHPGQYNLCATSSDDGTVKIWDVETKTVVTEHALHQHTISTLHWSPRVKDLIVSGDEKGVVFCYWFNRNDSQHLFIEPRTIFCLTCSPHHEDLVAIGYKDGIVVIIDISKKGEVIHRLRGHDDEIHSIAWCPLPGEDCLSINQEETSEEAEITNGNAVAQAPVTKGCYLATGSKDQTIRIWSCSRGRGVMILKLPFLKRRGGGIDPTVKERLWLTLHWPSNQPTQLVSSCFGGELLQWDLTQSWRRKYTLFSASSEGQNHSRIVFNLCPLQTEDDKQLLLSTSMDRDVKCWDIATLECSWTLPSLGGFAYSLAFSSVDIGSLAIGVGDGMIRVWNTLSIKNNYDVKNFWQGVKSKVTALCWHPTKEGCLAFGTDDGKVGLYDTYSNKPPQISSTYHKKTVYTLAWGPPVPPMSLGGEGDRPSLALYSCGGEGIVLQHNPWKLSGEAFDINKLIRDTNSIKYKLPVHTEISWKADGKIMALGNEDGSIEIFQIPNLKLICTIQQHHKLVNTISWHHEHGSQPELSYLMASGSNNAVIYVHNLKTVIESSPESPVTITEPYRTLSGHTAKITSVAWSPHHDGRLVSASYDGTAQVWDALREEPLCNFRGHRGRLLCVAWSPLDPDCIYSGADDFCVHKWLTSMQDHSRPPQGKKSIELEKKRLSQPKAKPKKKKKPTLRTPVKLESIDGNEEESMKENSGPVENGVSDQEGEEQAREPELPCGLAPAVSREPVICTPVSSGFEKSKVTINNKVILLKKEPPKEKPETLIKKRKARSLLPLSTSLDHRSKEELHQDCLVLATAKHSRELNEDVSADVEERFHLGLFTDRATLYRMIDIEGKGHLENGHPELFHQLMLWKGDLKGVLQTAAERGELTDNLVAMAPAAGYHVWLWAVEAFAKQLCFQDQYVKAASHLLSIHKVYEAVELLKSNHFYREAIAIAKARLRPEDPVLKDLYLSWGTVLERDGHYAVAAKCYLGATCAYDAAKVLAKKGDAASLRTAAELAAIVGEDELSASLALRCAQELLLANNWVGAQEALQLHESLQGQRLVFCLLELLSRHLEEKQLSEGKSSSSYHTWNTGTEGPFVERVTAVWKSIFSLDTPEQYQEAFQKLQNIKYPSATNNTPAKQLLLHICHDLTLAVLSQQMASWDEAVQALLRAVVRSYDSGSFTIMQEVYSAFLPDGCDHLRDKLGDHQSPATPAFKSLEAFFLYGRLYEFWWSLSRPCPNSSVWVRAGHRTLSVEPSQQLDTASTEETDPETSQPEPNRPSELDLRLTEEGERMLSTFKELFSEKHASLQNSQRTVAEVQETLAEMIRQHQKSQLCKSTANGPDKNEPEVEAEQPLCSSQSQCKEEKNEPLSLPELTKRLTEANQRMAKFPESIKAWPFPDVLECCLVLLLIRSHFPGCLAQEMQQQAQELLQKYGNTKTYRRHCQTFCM
UniProt Q53R41, sequence (Q53R41 whole entry, looked up): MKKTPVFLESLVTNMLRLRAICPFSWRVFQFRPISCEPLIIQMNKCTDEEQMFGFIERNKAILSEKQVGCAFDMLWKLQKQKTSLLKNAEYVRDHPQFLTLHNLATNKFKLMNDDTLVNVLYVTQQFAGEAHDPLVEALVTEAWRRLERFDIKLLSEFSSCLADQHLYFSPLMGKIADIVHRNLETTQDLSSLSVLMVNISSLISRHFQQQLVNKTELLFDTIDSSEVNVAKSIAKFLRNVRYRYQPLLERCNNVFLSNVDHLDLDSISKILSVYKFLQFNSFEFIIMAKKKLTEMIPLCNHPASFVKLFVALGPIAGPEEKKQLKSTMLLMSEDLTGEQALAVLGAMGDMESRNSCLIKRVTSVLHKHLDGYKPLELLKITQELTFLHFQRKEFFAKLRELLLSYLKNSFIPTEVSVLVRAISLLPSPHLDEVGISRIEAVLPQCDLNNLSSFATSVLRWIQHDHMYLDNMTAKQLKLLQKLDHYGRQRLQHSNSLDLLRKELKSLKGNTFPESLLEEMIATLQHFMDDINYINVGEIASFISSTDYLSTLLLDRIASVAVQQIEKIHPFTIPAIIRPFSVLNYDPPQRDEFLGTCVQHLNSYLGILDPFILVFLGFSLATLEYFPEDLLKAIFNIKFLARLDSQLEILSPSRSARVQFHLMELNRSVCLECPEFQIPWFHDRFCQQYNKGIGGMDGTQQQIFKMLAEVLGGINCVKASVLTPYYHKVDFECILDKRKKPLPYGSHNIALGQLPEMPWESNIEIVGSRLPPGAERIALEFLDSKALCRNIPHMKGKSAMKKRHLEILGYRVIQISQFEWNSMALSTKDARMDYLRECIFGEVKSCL
UniProt P08754, sequence (P08754 whole entry, looked up): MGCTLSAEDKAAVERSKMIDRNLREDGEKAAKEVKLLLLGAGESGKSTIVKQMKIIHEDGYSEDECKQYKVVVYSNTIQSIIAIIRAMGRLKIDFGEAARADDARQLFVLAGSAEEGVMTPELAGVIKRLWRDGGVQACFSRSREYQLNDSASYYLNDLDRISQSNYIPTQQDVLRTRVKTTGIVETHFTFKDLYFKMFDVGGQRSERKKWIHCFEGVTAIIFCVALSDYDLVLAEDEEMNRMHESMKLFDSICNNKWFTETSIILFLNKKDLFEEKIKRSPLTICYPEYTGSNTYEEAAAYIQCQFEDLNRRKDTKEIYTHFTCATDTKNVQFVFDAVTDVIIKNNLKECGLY
UniProt Q00688, sequence (Q00688 whole entry, looked up): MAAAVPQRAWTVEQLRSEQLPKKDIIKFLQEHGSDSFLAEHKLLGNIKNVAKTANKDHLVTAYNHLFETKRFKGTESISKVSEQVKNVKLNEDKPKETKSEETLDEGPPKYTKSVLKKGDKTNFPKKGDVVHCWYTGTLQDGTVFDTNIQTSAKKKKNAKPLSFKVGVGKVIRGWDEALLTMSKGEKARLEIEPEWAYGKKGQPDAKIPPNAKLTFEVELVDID

Target	log2 fold change
GTF3C4 (UniProt Q9UKN8)	-0.011 (inactive)
HEATR5B (UniProt Q9P2D3)	0.055 (inactive)
IDI1 isoform 2 (UniProt Q13907)	0.052 (inactive)
HP1BP3 (UniProt Q5SSJ5)	0.002 (inactive)
GSK3A (UniProt P49840)	0.322 (active)
GNAI3 (UniProt P08754)	0.121 (inactive)
GUSB (UniProt P08236)	0.053 (inactive)
GEMIN5 (UniProt Q8TEQ6)	-0.004 (inactive)
FASTKD1 (UniProt Q53R41)	0.097 (inactive)
GNAS (UniProt Q5JWF2)	0.049 (inactive)
GOLGB1 isoform 2 (UniProt Q14789)	-0.135 (inactive)
HEXB (UniProt P07686)	-0.009 (inactive)
H2AFX (UniProt P16104)	-0.09 (inactive)
GCDH (UniProt Q92947)	0.004 (inactive)
FIS1 (UniProt Q9Y3D6)	-0.017 (inactive)
FKBP3 (UniProt Q00688)	-0.02 (inactive)
FBXO7 (UniProt Q9Y3I1)	0.038 (inactive)
HIP1R (UniProt O75146)	0.016 (inactive)

Target	log2 fold change
IDH3A (UniProt P50213)	0.023 (inactive)
HMGB3 (UniProt O15347)	0.045 (inactive)
FBL (UniProt P22087)	-0.054 (inactive)
GAB2 (UniProt Q9UQC2)	-0.084 (inactive)
FDPS (UniProt P14324)	0.07 (inactive)
HTATIP2 isoform 3 (UniProt Q9BUP3)	0.014 (inactive)
FBXO3 (UniProt Q9UK99)	0.055 (inactive)
HMOX2 (UniProt P30519)	0.07 (inactive)
GLS isoform 3 (UniProt O94925)	0.038 (inactive)
H1FX (UniProt Q92522)	-0.175 (inactive)
GBF1 (UniProt Q92538)	-0.032 (inactive)
GTF2E1 (UniProt P29083)	0.008 (inactive)
GLCCI1 (UniProt Q86VQ1)	-0.008 (inactive)
FNTA (UniProt P49354)	0.073 (inactive)
HIP1 (UniProt O00291)	0.054 (inactive)
HIST2H3A (UniProt Q71DI3)	-0.106 (inactive)
GCC2 (UniProt Q8IWJ2)	0.04 (inactive)

compound: C[C@@H](Oc1cc(-c2cnn(C3CCNCC3)c2)cnc1N)c1c(Cl)ccc(F)c1Cl [crizotinib]; experiment: as above
Outline: as §1

Target	log2 fold change
GTF3C4 (UniProt Q9UKN8)	0.078 (inactive)
HEATR5B (UniProt Q9P2D3)	-0.058 (inactive)
IDI1 isoform 2 (UniProt Q13907)	0.093 (inactive)
HP1BP3 (UniProt Q5SSJ5)	-0.121 (inactive)
GSK3A (UniProt P49840)	0.129 (inactive)
GNAI3 (UniProt P08754)	0.103 (inactive)
GUSB (UniProt P08236)	0.004 (inactive)
GEMIN5 (UniProt Q8TEQ6)	-0.047 (inactive)
FASTKD1 (UniProt Q53R41)	0.001 (inactive)
GNAS (UniProt Q5JWF2)	0.047 (inactive)
GOLGB1 isoform 2 (UniProt Q14789)	-0.012 (inactive)
HEXB (UniProt P07686)	-0.377 (active)
H2AFX (UniProt P16104)	-0.096 (inactive)
GCDH (UniProt Q92947)	0.058 (inactive)
FIS1 (UniProt Q9Y3D6)	0.045 (inactive)
FKBP3 (UniProt Q00688)	0.017 (inactive)
FBXO7 (UniProt Q9Y3I1)	0.041 (inactive)
HIP1R (UniProt O75146)	-0.1 (inactive)

Target	log2 fold change
IDH3A (UniProt P50213)	0.006 (inactive)
HMGB3 (UniProt O15347)	0.026 (inactive)
FBL (UniProt P22087)	0.075 (inactive)
GAB2 (UniProt Q9UQC2)	-0.899 (active)
FDPS (UniProt P14324)	-0.768 (active)
HTATIP2 isoform 3 (UniProt Q9BUP3)	-0.106 (inactive)
FBXO3 (UniProt Q9UK99)	0.005 (inactive)
HMOX2 (UniProt P30519)	-0.03 (inactive)
GLS isoform 3 (UniProt O94925)	0.021 (inactive)
H1FX (UniProt Q92522)	0.091 (inactive)
GBF1 (UniProt Q92538)	-0.131 (inactive)
GTF2E1 (UniProt P29083)	0.02 (inactive)
GLCCI1 (UniProt Q86VQ1)	0.045 (inactive)
FNTA (UniProt P49354)	0.069 (inactive)
HIP1 (UniProt O00291)	-0.131 (inactive)
HIST2H3A (UniProt Q71DI3)	-0.327 (inactive)
GCC2 (UniProt Q8IWJ2)	-0.01 (inactive)

compound: C[C@@H]1COCCN1C2=NC(=NC(=C2)C3(CC3)S(=O)(=O)C)C4=C5C=CNC5=CC=C4; experiment: as above
Outline: as §1

Target	log2 fold change
GTF3C4 (UniProt Q9UKN8)	0.04 (inactive)
HEATR5B (UniProt Q9P2D3)	-0.11 (inactive)
IDI1 isoform 2 (UniProt Q13907)	0.062 (inactive)
HP1BP3 (UniProt Q5SSJ5)	-0.013 (inactive)
GSK3A (UniProt P49840)	0.053 (inactive)
GNAI3 (UniProt P08754)	-0.122 (inactive)
GUSB (UniProt P08236)	-0.018 (inactive)
GEMIN5 (UniProt Q8TEQ6)	0.038 (inactive)
FASTKD1 (UniProt Q53R41)	0.097 (inactive)
GNAS (UniProt Q5JWF2)	0.039 (inactive)
GOLGB1 isoform 2 (UniProt Q14789)	-0.314 (active)
HEXB (UniProt P07686)	0.058 (inactive)
H2AFX (UniProt P16104)	-0.39 (inactive)
GCDH (UniProt Q92947)	0.112 (inactive)
FIS1 (UniProt Q9Y3D6)	0.037 (inactive)
FKBP3 (UniProt Q00688)	0.074 (inactive)
FBXO7 (UniProt Q9Y3I1)	0.061 (inactive)
HIP1R (UniProt O75146)	0.058 (inactive)

Target	log2 fold change
IDH3A (UniProt P50213)	0.07 (inactive)
HMGB3 (UniProt O15347)	-0.018 (inactive)
FBL (UniProt P22087)	-0.266 (inactive)
GAB2 (UniProt Q9UQC2)	-0.361 (inactive)
FDPS (UniProt P14324)	0.073 (inactive)
HTATIP2 isoform 3 (UniProt Q9BUP3)	0.023 (inactive)
FBXO3 (UniProt Q9UK99)	-0.095 (inactive)
HMOX2 (UniProt P30519)	0.022 (inactive)
GLS isoform 3 (UniProt O94925)	0.256 (inactive)
H1FX (UniProt Q92522)	-0.524 (inactive)
GBF1 (UniProt Q92538)	0.023 (inactive)
GTF2E1 (UniProt P29083)	0.118 (inactive)
GLCCI1 (UniProt Q86VQ1)	0.024 (inactive)
FNTA (UniProt P49354)	0.077 (inactive)
HIP1 (UniProt O00291)	0.035 (inactive)
HIST2H3A (UniProt Q71DI3)	-0.204 (inactive)
GCC2 (UniProt Q8IWJ2)	-0.104 (inactive)
